Test results as given in ChEMBL document CHEMBL1961873, “Compounds: GSK PKIS; Assays: Nanosyn kinase panel” (2012).
Where “and” joins values, the source holds several entries; their conditions need not be identical. Identical values can stand only once.

target: Hepatocyte growth factor receptor (Homo sapiens) (UniProt P08581); conditions: at 0.1 µM
Sequence (P08581 whole entry): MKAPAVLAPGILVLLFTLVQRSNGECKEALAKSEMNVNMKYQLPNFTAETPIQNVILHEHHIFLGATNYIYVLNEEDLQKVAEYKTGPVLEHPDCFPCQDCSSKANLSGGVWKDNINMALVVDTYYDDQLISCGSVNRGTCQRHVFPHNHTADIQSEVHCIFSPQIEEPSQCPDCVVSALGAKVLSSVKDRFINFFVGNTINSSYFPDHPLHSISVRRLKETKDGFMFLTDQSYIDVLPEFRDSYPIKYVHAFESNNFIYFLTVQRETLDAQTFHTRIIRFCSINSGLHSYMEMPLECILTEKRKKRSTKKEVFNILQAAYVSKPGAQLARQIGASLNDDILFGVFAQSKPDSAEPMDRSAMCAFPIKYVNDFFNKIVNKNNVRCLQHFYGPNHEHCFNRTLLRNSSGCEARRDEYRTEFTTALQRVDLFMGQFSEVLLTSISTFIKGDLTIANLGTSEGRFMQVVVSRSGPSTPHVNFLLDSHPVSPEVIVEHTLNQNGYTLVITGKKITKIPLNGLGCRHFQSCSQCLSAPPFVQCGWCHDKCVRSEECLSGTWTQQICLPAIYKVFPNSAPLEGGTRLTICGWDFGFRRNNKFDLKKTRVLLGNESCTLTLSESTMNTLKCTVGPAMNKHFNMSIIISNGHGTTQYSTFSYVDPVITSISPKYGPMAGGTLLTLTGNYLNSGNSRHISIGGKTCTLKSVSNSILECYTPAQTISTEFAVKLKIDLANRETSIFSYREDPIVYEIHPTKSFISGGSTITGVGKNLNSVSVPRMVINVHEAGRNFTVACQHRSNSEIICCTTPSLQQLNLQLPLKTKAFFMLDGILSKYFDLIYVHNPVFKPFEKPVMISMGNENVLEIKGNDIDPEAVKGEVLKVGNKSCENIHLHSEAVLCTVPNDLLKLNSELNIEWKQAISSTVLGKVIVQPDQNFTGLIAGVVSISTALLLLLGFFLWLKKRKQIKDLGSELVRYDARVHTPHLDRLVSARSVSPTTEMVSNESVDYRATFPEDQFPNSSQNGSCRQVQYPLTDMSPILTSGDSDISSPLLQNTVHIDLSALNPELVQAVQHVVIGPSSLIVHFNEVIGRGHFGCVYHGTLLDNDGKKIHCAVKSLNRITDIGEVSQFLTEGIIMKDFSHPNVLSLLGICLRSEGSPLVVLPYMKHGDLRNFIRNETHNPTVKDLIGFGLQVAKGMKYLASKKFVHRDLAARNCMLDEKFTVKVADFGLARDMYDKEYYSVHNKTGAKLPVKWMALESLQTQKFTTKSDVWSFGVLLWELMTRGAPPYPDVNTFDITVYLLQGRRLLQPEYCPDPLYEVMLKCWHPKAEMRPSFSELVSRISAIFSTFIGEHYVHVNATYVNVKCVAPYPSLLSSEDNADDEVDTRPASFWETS

| SMILES | inhibition |
| --- | --- |
| COc1cc2c(cc1Nc1nc(Nc3cccc(F)c3C(N)=O)c3cc[nH]c3n1)N(C(=O)CN1CCN(C(C)C)CC1)CC2 | 5.94% |
| Fc1cccc(COc2ccc(Nc3ncncc3C#Cc3ccccc3)cc2Cl)c1 | 8.24% |
| CS(=O)(=O)Nc1ccc(-c2ccc3c(NC(=O)C4CC4)n[nH]c3c2)cc1 | 6.7% |
| CCCNc1cccc(-n2ncc3c(N/N=C/c4ccncc4)ncnc32)c1 | 12.6% |
| Nc1ncnc2occ(-c3ccc(NC(=O)Nc4cc(C(F)(F)F)ccc4F)cc3)c12 | 11% and 2.19% |
| NS(=O)(=O)c1cccc(N/C=C2\C(=O)Nc3ccccc32)c1 | 4.45% |
| COc1cc(N2CCN(C(C)C)CC2)ccc1Nc1nc(Nc2cccc3ncccc23)c2cc[nH]c2n1 | -2.89% |
| CN1CCC(C(=O)Nc2n[nH]c3nc(-c4ccc(O)cc4)c(Br)cc23)CC1 | 3.13% and 11.9% |
| CCn1c(-c2nonc2N)nc2cncc(C(=O)NCCNC)c21 | 1.82% |
| CCN1CCC(C(=O)Nc2n[nH]c3nnc(-c4cccc(F)c4F)cc23)CC1 | 4.13% |
| CNC(=O)c1sc(-n2cnc3cc(OC)c(OC)cc32)cc1OCc1ccccc1C(F)(F)F | 1.53% |
| N#Cc1ccc2c(-c3ccnc(NC4CC4)n3)c(-c3ccc(F)cc3)nn2c1 | 3.34% |
| COc1ccc2ncn(-c3cc(O[C@H](C)c4ccccc4C(F)(F)F)c(C(N)=O)s3)c2c1 | -3.32% |
| c1cnn2ncc(-c3ccnc(NCCCN4CCOCC4)n3)c2c1 | -0.1% |
| O=C(Nc1n[nH]c2nnc(-c3cccnc3)cc12)C1CC1 | 3.88% |
| CS(=O)(=O)CCNCc1ccc(-c2ccc3ncnc(Nc4ccc(OCc5cccc(C(F)(F)F)c5)cc4)c3c2)o1 | 2.15% |

target: Hepatocyte growth factor receptor (Homo sapiens) (UniProt P08581); conditions: at 1 µM

| SMILES | inhibition |
| --- | --- |
| CCS(=O)(=O)c1ccc(OC)c(Nc2ncc(-c3cccc(F)c3)o2)c1 | 5.27% |
| CC1(C)CC(n2cnc(-c3ccc(F)cc3)c2-c2ccnc(N)n2)CC(C)(C)N1 | 5.56% |
| Fc1ccc(Nc2nccc(-c3c(-c4ccc(C(F)(F)F)cc4)nn4ncccc34)n2)cc1F | 4.74% |
| CCOc1ccc2c(-c3ccnc(Nc4cc(OC)cc(C(F)(F)F)c4)n3)cnn2n1 | 5.18% |
| CS(=O)(=O)CCNCc1ccoc1-c1ccc2ncnc(Nc3ccc(OCc4ccccc4)cc3)c2c1 | 4.88% |
| Cc1ccc(-c2cc3c(NC(=O)C4CC4)ncnc3o2)cc1 | 4.06% |
| O=C(O[C@H]1CN[C@H](C#Cc2cc3ncnc(Nc4ccc(OCc5cccc(F)c5)c(Cl)c4)c3s2)C1)N1CCOCC1 | 7.49% |
| COc1ccc(Nc2ncc(-c3ccccc3)o2)cc1OC | 1.69% |
| O=C(O[C@H]1CN[C@H](C#Cc2cc3ncnc(Nc4ccc5c(ccn5Cc5cc(F)ccc5F)c4)c3s2)C1)N1CCOCC1 | 10.8% |
| Cc1c2ccc(N(C)c3ccnc(Nc4cccc(S(N)(=O)=O)c4)n3)cc2nn1C | 28.1% |
| OCCCNc1nccc(-c2c(-c3ccc(F)cc3)nn3cc(C(F)(F)F)ccc23)n1 | 5.11% |
| O=C(O[C@H]1CN[C@H](C#Cc2cc3ncnc(Nc4ccc5c(cnn5Cc5ccccc5)c4)c3s2)C1)N1CCOCC1 | 1.77% |
| CCS(=O)(=O)c1ccc(OC)c(Nc2ncc(-c3cccc(C(C)=O)c3)o2)c1 | 7.9% |
| CS(=O)(=O)CCNCc1ccc(-c2ccc3ncnc(Nc4ccc(OCc5ccccc5)cc4)c3c2)o1 | 4.43% |
| Cn1c(-c2nonc2N)nc2cnccc21 | 3.65% |
| COc1cc2c(cc1Nc1nc(Nc3cccc(F)c3C(N)=O)c3cc[nH]c3n1)N(C(=O)CN1CCN(C(C)C)CC1)CC2 | 1.99% |

| SMILES | inhibition |
| --- | --- |
| Fc1cccc(COc2ccc(Nc3ncncc3C#Cc3ccccc3)cc2Cl)c1 | 5.53% |
| CS(=O)(=O)Nc1ccc(-c2ccc3c(NC(=O)C4CC4)n[nH]c3c2)cc1 | -3.22% |
| CCCNc1cccc(-n2ncc3c(N/N=C/c4ccncc4)ncnc32)c1 | 49% |
| Nc1ncnc2occ(-c3ccc(NC(=O)Nc4cc(C(F)(F)F)ccc4F)cc3)c12 | 29.8% and 11% |
| NS(=O)(=O)c1cccc(N/C=C2\C(=O)Nc3ccccc32)c1 | 6.92% |
| COc1cc(N2CCN(C(C)C)CC2)ccc1Nc1nc(Nc2cccc3ncccc23)c2cc[nH]c2n1 | -1.9% |
| CN1CCC(C(=O)Nc2n[nH]c3nc(-c4ccc(O)cc4)c(Br)cc23)CC1 | 14.2% and 6.92% |
| CCn1c(-c2nonc2N)nc2cncc(C(=O)NCCNC)c21 | 4.45% |
| CCN1CCC(C(=O)Nc2n[nH]c3nnc(-c4cccc(F)c4F)cc23)CC1 | 2.58% |
| CNC(=O)c1sc(-n2cnc3cc(OC)c(OC)cc32)cc1OCc1ccccc1C(F)(F)F | 3.89% |
| N#Cc1ccc2c(-c3ccnc(NC4CC4)n3)c(-c3ccc(F)cc3)nn2c1 | 3.65% |
| COc1ccc2ncn(-c3cc(O[C@H](C)c4ccccc4C(F)(F)F)c(C(N)=O)s3)c2c1 | 0.66% |
| c1cnn2ncc(-c3ccnc(NCCCN4CCOCC4)n3)c2c1 | 0.15% |
| O=C(Nc1n[nH]c2nnc(-c3cccnc3)cc12)C1CC1 | 0.68% |
| CS(=O)(=O)CCNCc1ccc(-c2ccc3ncnc(Nc4ccc(OCc5cccc(C(F)(F)F)c5)cc4)c3c2)o1 | 4.91% |
